Data: PubChem BioAssay
Active and inactive are the calls of the source.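 The calls were made as follows: active = thallium flux through the channel raised or lowered by more than 3 SD from vehicle-only wells, actives on both sides; inactive = the rest.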

What follows are compounds tested on R275C/Slo1WT/beta2 (assay: BK channel mutant inhibitors and activators – cell-based, U2OS BacMam, thallium flux, beta subunits, selectivity assay, profiling panel (AID 1259406;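 also: initial slope of Thallos dye fluorescence rise after thallium is added; log ratio against the mean of 0.3% DMSO vehicle wells on the same plate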)). Conditions: U2OS BacMam BK variants, at 30 µM.
`O=[N+]([O-])c1ccc(N2CCSCC2)cc1O` was tested, and the log fold change Tl+ flux was 0.0333 (inactive).
With `O=S(=O)(Nc1cc(Cl)c(-n2cccc2)cc1Oc1ccc(Cl)cc1)c1ccc(Cl)cc1` the log fold change Tl+ flux was -0.0536 (inactive).
`COc1cccc(C(=O)Nc2cc(F)c(Br)cc2F)c1` was tested, and the log fold change Tl+ flux was -0.0319 (inactive).
`CCCn1c(=O)c(Br)cn(-c2ccccc2C)c1=O` was tested, and the log fold change Tl+ flux was 0.0347 (inactive).
With `Cc1cc(C(=O)N2CCN(c3ncccc3C#N)CC2)no1` the log fold change Tl+ flux was 0.00615 (inactive).
In the case of `FC(F)(F)c1ccc(-c2csc(C3(c4ccc(Cl)cc4Cl)CC3)n2)cc1`, the log fold change Tl+ flux is reported as -0.0337 (inactive).
`CCOC(=O)c1c[nH]n2c(=O)c3c(nc12)CCC3` was tested, and the log fold change Tl+ flux was -0.0235 (inactive).
In the case of `CN(C)C=Nc1cc(Cl)c(-n2cccc2)cc1Oc1ccc(Cl)cc1`, the log fold change Tl+ flux is reported as -0.0144 (inactive).
`Cc1cc2c(NC(=O)c3ccccc3C(=O)O)cccc2nn1` was tested, and the log fold change Tl+ flux was -0.00217 (inactive).
In the case of `O=c1n(-c2ccccc2)c(=O)n2n1C1CCC2C1`, the log fold change Tl+ flux is reported as 0.0498 (inactive).
For `NC(Cc1ccc(OCc2ncc(C(F)(F)F)cc2Cl)cc1)=NOC(=O)c1ccccc1`, the log fold change Tl+ flux was 0.0382 (inactive).
`Cc1cc2c(cc1C)CSC(c1ccco1)SC2` was tested, and the log fold change Tl+ flux was -0.0173 (inactive).
`Cn1c(C(=O)O)ccc1S(=O)(=O)N(Cc1ccccc1)Cc1ccccc1` was tested, and the log fold change Tl+ flux was 0.0146 (inactive).
`CCOC(=O)Cn1c(-c2c(Cl)cccc2Cl)noc1=O` was tested, and the log fold change Tl+ flux was 0.00072 (inactive).
With `COC(=O)C(C#N)=C1NC(C)=NC(SC)=C1C#N` the log fold change Tl+ flux was 0.0253 (inactive).
For `CS(=O)(=O)NNc1c(Cl)cc(Cl)cc1Cl`, the log fold change Tl+ flux was 0.0607 (inactive).
With `Cc1cnc(N)c(C)n1` the log fold change Tl+ flux was 0.0123 (inactive).
With `CC12CCC(c3c1nn(-c1ccccc1)c3C(F)(F)F)C2(C)C` (stereo not given) the log fold change Tl+ flux was -0.0353 (inactive).
With `N#CC(NCc1ccccc1Cl)=C(C#N)NCc1c(F)cccc1Cl` the log fold change Tl+ flux was 0.00197 (inactive).
`O=S(=O)(NCc1ccc2c(c1)CCO2)c1cccs1` was tested, and the log fold change Tl+ flux was -0.0508 (inactive).
`Cc1ccc(S(=O)(=O)NC(=O)NCc2csc3ccc(Cl)cc23)cc1` was tested, and the log fold change Tl+ flux was 0.116 (active).
In the case of `CCSc1ccc(-c2noc(C(C)(C)C)n2)cn1`, the log fold change Tl+ flux is reported as -0.00966 (inactive).
`O=C(Nc1c(S(=O)(=O)c2ccccc2)csc1Br)c1ccccc1Cl` was tested, and the log fold change Tl+ flux was 0.0177 (inactive).
For `O=C(O)CCSc1ccc2ccccc2c1`, the log fold change Tl+ flux was 0.000781 (inactive).
For `Cc1ccc(S(=O)(=O)Oc2c(Cc3ccccc3)c(=O)n(C)c3ccccc23)cc1`, the log fold change Tl+ flux was 0.0422 (inactive).
For `O=C1CCC(=O)N1c1ccc(S(=O)(=O)NCCCN2CCN(Cc3ccccc3)CC2)cc1`, the log fold change Tl+ flux was -0.018 (inactive).
With `CN1c2ccsc2C(=O)C(=NNc2cccc(C(F)(F)F)c2)S1(=O)=O` the log fold change Tl+ flux was -0.0248 (inactive).
In the case of `Cc1cc(NS(=O)(=O)c2ccc(NC(=O)c3nccnc3C(=O)O)cc2)no1`, the log fold change Tl+ flux is reported as -0.0416 (inactive).
`Clc1ccc(-c2cnc(-c3ccc(Cl)cc3)o2)cc1` was tested, and the log fold change Tl+ flux was -0.017 (inactive).
With `Cn1c(SCCS(=O)(=O)c2ccc(OC(F)(F)F)cc2)nnc1C(F)(F)F` the log fold change Tl+ flux was -0.0104 (inactive).
In the case of `N#CC1=C(Nc2ccccc2Cl)SC(c2ccncc2)NC1=O` (stereo not given), the log fold change Tl+ flux is reported as 0.0417 (inactive).
For `COC(=O)c1c(S(=O)(=O)N2CCOCC2)c(C)n(C)c1C`, the log fold change Tl+ flux was -0.000777 (inactive).
In the case of `Cc1ccc(-c2nc(N=CNOC(=O)c3ccc([N+](=O)[O-])cc3)sc2C)cc1Cl`, the log fold change Tl+ flux is reported as 0.0243 (inactive).
In the case of `CCCCCCCCCCCCSC(=S)Nc1ccc(Br)c(C)c1`, the log fold change Tl+ flux is reported as 0.0211 (inactive).
With `O=[N+]([O-])c1cnc(Sc2nccc(-c3cccnc3)n2)s1` the log fold change Tl+ flux was -0.0189 (inactive).
With `COc1ccc(Oc2ccc([N+](=O)[O-])cc2C2=NC(=CN(C)C)C(=O)O2)cc1` the log fold change Tl+ flux was -0.0407 (inactive).
For `Cc1c(Br)sc2sc(-c3ccnc(SCc4ccccc4)n3)c(C)c12`, the log fold change Tl+ flux was -0.00994 (inactive).
For `NC1(C(=O)O)CCSCC1`, the log fold change Tl+ flux was -0.00295 (inactive).
In the case of `COc1ccc2c(OC(C)=O)coc2c1`, the log fold change Tl+ flux is reported as -0.00513 (inactive).
In the case of `CC1(C)CC(=O)C=C(NCCCCCCCCNC2=CC(=O)CC(C)(C)C2)C1`, the log fold change Tl+ flux is reported as -0.149 (active).
